Assay results from PubChem BioAssay (EPA / NIEHS).
Values joined by “and” are separate entries in the source; they are usually repeats but may differ in a detail not shown here. Identical values can stand only once. Results filed as inconclusive are left out. Some compounds were tested as several samples or in several runs, with calls that do not always agree. Active and inactive are the calls of the source. Rule for the calls, unless noted: active = hit-call score of the fitted dose curve at least 0.9, where 1 is the maximum; inconclusive = response in the unintended direction; inactive = score below 0.9.

Key:
[1] = molecular target: human CYP2J2, CYP2J2 (gene 1573) (UniProt P51589); assay: NVS_ADME_hCYP2J2: NovaScreen (NVS) CYP450-related Enzyme Activity (ADME) Assay for human CYP2J2 (AID 2283106)
How it was run: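 Chemicals were first tested at 10 uM in duplicate, and hits meeting criteria such as 30% inhibition were run in singleton concentration series with a 20 uM top concentration. Enzyme activity of recombinant CYP2J2 was measured by fluorescence after 1 h, relative to acetonitrile.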

[2] = molecular target: human CYP2D6, CYP2D6 (gene 1565) (UniProt P10635); assay: NVS_ADME_hCYP2D6: NovaScreen (NVS) CYP450-related Enzyme Activity (ADME) Assay for human CYP2D6 (AID 2283107)
How it was run: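 Insect-cell recombinant enzyme + fluorogenic substrate, cell-free; 1 h incubation; fluorescence intensity readout. Acetonitrile = neg. ctrl/baseline. Single-point 10 uM, duplicate; follow-up concentration series.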

[3] = molecular target: human CYP2C9, CYP2C9 (gene 1559) (UniProt P11712); assay: NVS_ADME_hCYP2C9: NovaScreen (NVS) CYP450-related Enzyme Activity (ADME) Assay for human CYP2C9 (AID 2283108)
How it was run: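 Cell-free assay of recombinant human CYP2C9 produced in Sf9 cells, with enzyme activity read by fluorescence intensity 0.75 h after compound addition. Loss of signal versus an acetonitrile negative control indicates inhibition. Primary screen used 10 uM in duplicate; actives were retested in concentration series.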

[4] = molecular target: human CYP4F12, CYP4F12 (gene 66002) (UniProt Q9HCS2); assay: NVS_ADME_hCYP4F12: NovaScreen (NVS) CYP450-related Enzyme Activity (ADME) Assay for human CYP4F12 (AID 2283111)
How it was run: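 Recombinant enzyme with a fluorescent substrate, signal read at 0.5 h post-dose; activity loss analysed relative to acetonitrile. Compounds first run in duplicate at 10 uM, with follow-up concentration-response testing of actives.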

[5] = molecular target: Cytochrome P450 2C19 (Homo sapiens) (UniProt P33261); assay: NVS_ADME_hCYP2C19: NovaScreen (NVS) CYP450-related Enzyme Activity (ADME) Assay for human CYP2C19 (AID 2283113);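 for AC50: potency for inhibition seen as loss of fluorescent signal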
How it was run: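 Fluorescence intensity was measured 1 hour after chemicals were added to insect-cell-derived recombinant CYP2C19 with fluorogenic substrate. Decreased signal versus acetonitrile control was taken as reduced enzyme activity; initial testing used 10 uM in duplicate.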

[6] = molecular target: rat CYP2C11, Cyp2c11 (gene 29277) (UniProt P08683); assay: NVS_ADME_rCYP2C11: NovaScreen (NVS) CYP450-related Enzyme Activity (ADME) Assay for rat CYP2C11 (AID 2283118)
How it was run: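 Screened first at 10 uM in duplicate, hits followed by concentration-response. Recombinant rat enzyme activity monitored by fluorescence 0.33 h post-dosing, normalised to acetonitrile negative control.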

[7] = molecular target: rat CYP2C12, Cyp2c12 (gene 25011) (UniProt P11510); assay: NVS_ADME_rCYP2C12: NovaScreen (NVS) CYP450-related Enzyme Activity (ADME) Assay for rat CYP2C12 (AID 2283119)
How it was run: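 Fluorescent-substrate turnover by recombinant rat CYP2C12, measured at 0.5 h, normalized to acetonitrile vehicle. Chemicals screened first at a single 10 uM concentration in duplicate, with concentration series for actives.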

[8] = test system: rat CYP2C6, gene 293989; assay: NVS_ADME_rCYP2C6: NovaScreen (NVS) CYP450-related Enzyme Activity (ADME) Assay for rat CYP2C6 (AID 2283120)
How it was run: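 Compounds first tested in duplicate at 10 uM, hits (e.g. 30% inhibition) re-run in singleton dose series to a 20 uM top concentration. Enzyme activity of recombinant rat CYP2C6 measured via fluorescent substrate turnover after 1 h; acetonitrile baseline.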

[9] = molecular target: rat CYP3A2, Cyp3a2 (gene 266682) (UniProt P05183); assay: NVS_ADME_rCYP3A2: NovaScreen (NVS) CYP450-related Enzyme Activity (ADME) Assay for rat CYP3A2 (AID 2283128)
How it was run: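 Fluorescence readout of extracted rat CYP3A2 activity 0.5 h post-dose, acetonitrile as negative control. Single-point testing in duplicate at 10 uM, followed by concentration series to a 20 uM maximum for actives.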

[10] = molecular target: human CYP1A2, CYP1A2 (gene 1544) (UniProt P05177); assay: NVS_ADME_hCYP1A2: NovaScreen (NVS) CYP450-related Enzyme Activity (ADME) Assay for human CYP1A2 (AID 2283102);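 for AC50: potency for inhibition since loss of fluorescence marks reduced CYP1A2 activity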
How it was run: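 rec. hCYP1A2 (insect cells), cell-free; fluorogenic substrate; 0.5 h; FI read. Baseline = acetonitrile; signal loss = inhibition. 10 uM duplicate primary → conc. series for actives.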

[11] = molecular target: Cytochrome P450 2C18 (Homo sapiens) (UniProt P33260); assay: NVS_ADME_hCYP2C18: NovaScreen (NVS) CYP450-related Enzyme Activity (ADME) Assay for human CYP2C18 (AID 2283103; active = hit-call score of the fitted dose curve at least 0.9, where 1 is the maximum; inactive = score below 0.9)
How it was run: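 Enzyme activity measured by fluorescence 0.5 h after compound addition, using recombinant CYP2C18 and a specific substrate. Actives from duplicate 10 uM screening were retested in concentration series (top 20 uM); acetonitrile served as negative baseline.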

[12] = molecular target: human CYP2C8, CYP2C8 (gene 1558) (UniProt P10632); assay: NVS_ADME_hCYP2C8: NovaScreen (NVS) CYP450-related Enzyme Activity (ADME) Assay for human CYP2C8 (AID 2283104; active = hit-call score of the fitted dose curve at least 0.9, where 1 is the maximum; inactive = score below 0.9)
How it was run: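 Fluorescence readout of substrate turnover by recombinant CYP2C8 after 0.5 h, baseline acetonitrile. Single-concentration duplicate screen at 10 uM preceded singleton concentration series (max 20 uM) for compounds passing the inhibition threshold.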

[13] = molecular target: rat CYP2D1, Cyp2d1 (gene 266684) (UniProt P10633); assay: NVS_ADME_rCYP2D1: NovaScreen (NVS) CYP450-related Enzyme Activity (ADME) Assay for rat CYP2D1 (AID 2283122)
How it was run: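 Rat CYP2D1 enzyme activity measured by fluorescence intensity in a cell-free format, 0.75 h post-dosing, acetonitrile as negative control. Screening at 10 uM in duplicate, with actives followed in concentration series up to 20 uM.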

[14] = test system: rat CYP3A1, gene 25642; assay: NVS_ADME_rCYP3A1: NovaScreen (NVS) CYP450-related Enzyme Activity (ADME) Assay for rat CYP3A1 (AID 2283126)
How it was run: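 Compounds went first at 10 uM duplicate, then to series with 20 uM maximum. Fluorescence from substrate turnover by the recombinant enzyme was measured 0.5 h post-dosing, inhibition scored against acetonitrile vehicle.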

[15] = molecular target: rat CYP2A2, Cyp2a2 (gene 24895) (UniProt P15149); assay: NVS_ADME_rCYP2A2: NovaScreen (NVS) CYP450-related Enzyme Activity (ADME) Assay for rat CYP2A2 (AID 2283116)
How it was run: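 Compounds first tested in duplicate at 10 uM, then in singleton concentration series up to 20 uM when over threshold. Activity of the recombinant enzyme read by fluorescence at 0.2 h, normalised to acetonitrile vehicle.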

[16] = molecular target: human CYP2B6, CYP2B6 (gene 1555) (UniProt P20813); assay: NVS_ADME_hCYP2B6: NovaScreen (NVS) CYP450-related Enzyme Activity (ADME) Assay for human CYP2B6 (AID 2283101)
How it was run: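 Recombinant human CYP2B6 with fluorogenic substrate, read by fluorescence intensity 1 h after dosing. Primary screen in duplicate at 10 uM, actives followed in concentration series; signal loss relative to acetonitrile control.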

[17] = molecular target: rat CYP2A1, Cyp2a1 (gene 24894) (UniProt P11711); assay: NVS_ADME_rCYP2A1: NovaScreen (NVS) CYP450-related Enzyme Activity (ADME) Assay for rat CYP2A1 (AID 2283114; active = hit-call score of the fitted dose curve at least 0.9, where 1 is the maximum; inactive = score below 0.9)
How it was run: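 Cell-free fluorescence enzyme-activity read on recombinant rat CYP2A1, taken 0.75 h post-dosing. Compounds were screened in duplicate at 10 uM, then hits tested in concentration series (max 20 uM); inhibition scored relative to acetonitrile baseline.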

[18] = molecular target: rat CYP1A2, Cyp1a2 (gene 24297) (UniProt P04799); assay: NVS_ADME_rCYP1A2: NovaScreen (NVS) CYP450-related Enzyme Activity (ADME) Assay for rat CYP1A2 (AID 2283115)
How it was run: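 Primary testing ran in duplicate at 10 uM, with actives re-tested across concentration series. Fluorescence intensity from substrate turnover by recombinant protein, measured 1 hour post-dosing, with signal loss scored against acetonitrile vehicle.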

[19] = molecular target: rat CYP2C13, Cyp2c13 (gene 171521) (UniProt P20814); assay: NVS_ADME_rCYP2C13: NovaScreen (NVS) CYP450-related Enzyme Activity (ADME) Assay for rat CYP2C13 (AID 2283121)
How it was run: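 Inhibition is read as decreased fluorescent product formation, referenced to acetonitrile vehicle. Cell-free recombinant rat Cyp2c13 reaction ran 0.75 hour; compounds first at 10 uM in duplicate, then concentration series for actives.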

[20] = molecular target: rat CYP2D2, Cyp2d26 (gene 25053) (UniProt P10634); assay: NVS_ADME_rCYP2D2: NovaScreen (NVS) CYP450-related Enzyme Activity (ADME) Assay for rat CYP2D2 (AID 2283124)
How it was run: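 Single-concentration duplicate testing at 10 uM, followed by concentration-response (top 20 uM) for chemicals passing threshold. Enzyme activity of the recombinant rat isoform measured by fluorescence after 0.75 h, acetonitrile as baseline.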

Measured: AC50

Sequence of rat CYP2D1, Cyp2d1 (gene 266684) (P10633 whole entry, looked up): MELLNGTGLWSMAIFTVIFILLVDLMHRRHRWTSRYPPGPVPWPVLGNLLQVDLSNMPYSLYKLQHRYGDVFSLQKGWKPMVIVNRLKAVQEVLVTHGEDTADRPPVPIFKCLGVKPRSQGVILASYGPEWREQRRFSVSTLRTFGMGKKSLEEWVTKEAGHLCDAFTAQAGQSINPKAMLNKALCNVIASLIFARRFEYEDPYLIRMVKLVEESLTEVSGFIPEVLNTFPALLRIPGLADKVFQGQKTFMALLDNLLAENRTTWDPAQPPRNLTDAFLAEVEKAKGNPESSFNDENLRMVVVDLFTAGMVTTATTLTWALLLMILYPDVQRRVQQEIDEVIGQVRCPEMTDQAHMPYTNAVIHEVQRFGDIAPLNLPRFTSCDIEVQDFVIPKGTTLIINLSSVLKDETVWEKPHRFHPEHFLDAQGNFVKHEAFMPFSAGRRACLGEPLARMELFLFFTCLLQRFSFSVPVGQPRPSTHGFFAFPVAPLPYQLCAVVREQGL
Sequence of human CYP2D6, CYP2D6 (gene 1565) (P10635 whole entry, looked up): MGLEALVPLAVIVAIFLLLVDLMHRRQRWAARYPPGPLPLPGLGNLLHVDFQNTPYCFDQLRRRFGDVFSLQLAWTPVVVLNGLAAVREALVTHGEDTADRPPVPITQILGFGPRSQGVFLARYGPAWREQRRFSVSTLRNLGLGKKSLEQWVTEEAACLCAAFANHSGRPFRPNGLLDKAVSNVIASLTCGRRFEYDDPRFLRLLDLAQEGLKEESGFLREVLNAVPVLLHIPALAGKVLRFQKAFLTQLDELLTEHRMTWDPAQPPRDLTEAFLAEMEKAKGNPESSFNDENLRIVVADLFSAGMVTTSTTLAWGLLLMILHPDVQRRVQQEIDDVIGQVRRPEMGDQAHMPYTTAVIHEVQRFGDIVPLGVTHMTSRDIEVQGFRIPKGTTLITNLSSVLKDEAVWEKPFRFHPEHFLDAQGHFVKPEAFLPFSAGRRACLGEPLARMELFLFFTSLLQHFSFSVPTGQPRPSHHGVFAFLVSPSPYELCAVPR
Sequence of Cytochrome P450 2C18 (Homo sapiens) (P33260 whole entry, looked up): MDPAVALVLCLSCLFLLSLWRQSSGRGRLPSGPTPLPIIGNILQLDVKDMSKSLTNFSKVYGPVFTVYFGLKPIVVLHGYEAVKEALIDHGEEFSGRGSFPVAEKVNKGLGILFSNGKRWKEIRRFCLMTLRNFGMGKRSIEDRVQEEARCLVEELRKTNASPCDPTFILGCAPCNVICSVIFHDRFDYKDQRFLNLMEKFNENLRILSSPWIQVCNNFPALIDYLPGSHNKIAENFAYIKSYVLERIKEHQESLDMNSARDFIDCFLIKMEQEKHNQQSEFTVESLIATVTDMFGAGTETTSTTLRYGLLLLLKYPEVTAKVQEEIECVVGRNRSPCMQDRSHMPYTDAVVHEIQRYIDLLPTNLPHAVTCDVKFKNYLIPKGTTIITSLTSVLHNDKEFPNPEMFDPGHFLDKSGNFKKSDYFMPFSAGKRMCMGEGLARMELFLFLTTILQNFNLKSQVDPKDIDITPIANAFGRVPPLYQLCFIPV
Sequence of rat CYP1A2, Cyp1a2 (gene 24297) (P04799 whole entry, looked up): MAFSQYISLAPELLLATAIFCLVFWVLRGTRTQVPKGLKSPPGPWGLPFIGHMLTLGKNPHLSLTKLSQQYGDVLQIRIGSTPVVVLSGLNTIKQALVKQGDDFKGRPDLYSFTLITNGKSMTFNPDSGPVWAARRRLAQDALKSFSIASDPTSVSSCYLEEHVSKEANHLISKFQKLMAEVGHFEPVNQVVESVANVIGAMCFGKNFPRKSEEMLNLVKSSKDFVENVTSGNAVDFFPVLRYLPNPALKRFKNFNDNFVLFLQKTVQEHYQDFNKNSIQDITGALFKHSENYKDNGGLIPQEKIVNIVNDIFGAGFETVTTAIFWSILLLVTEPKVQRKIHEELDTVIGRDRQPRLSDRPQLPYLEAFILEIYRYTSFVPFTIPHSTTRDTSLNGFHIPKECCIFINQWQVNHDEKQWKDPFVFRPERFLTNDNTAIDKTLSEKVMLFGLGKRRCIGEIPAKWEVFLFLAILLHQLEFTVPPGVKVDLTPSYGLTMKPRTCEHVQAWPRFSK
Sequence of rat CYP2C11, Cyp2c11 (gene 29277) (P08683 whole entry, looked up): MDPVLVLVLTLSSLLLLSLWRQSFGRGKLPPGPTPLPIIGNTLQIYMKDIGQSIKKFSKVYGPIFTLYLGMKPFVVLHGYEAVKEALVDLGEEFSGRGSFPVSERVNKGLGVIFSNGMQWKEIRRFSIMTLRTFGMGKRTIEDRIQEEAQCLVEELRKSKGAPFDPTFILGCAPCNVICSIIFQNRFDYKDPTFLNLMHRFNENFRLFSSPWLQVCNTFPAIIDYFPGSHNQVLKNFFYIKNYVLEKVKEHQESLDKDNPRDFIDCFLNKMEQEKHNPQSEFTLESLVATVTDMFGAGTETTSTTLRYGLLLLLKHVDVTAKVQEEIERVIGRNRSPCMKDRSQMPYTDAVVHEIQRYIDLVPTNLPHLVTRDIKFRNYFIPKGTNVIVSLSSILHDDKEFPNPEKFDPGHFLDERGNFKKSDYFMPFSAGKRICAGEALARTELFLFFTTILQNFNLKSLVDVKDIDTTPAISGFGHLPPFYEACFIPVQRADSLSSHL
Sequence of human CYP2C9, CYP2C9 (gene 1559) (P11712 whole entry, looked up): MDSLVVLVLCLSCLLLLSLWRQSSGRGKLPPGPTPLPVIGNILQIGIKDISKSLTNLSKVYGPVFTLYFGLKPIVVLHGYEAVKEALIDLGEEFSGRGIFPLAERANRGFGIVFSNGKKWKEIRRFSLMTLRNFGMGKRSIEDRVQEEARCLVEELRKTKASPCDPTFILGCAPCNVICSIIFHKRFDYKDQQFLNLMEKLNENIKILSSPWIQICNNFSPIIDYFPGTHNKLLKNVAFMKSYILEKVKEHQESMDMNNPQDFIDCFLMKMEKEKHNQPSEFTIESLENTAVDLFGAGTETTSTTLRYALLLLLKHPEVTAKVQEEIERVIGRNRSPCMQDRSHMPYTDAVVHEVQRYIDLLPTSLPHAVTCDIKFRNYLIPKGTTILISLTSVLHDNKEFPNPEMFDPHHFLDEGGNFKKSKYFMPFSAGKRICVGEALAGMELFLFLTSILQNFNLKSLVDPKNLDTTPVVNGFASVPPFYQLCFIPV
Sequence of human CYP2B6, CYP2B6 (gene 1555) (P20813 whole entry, looked up): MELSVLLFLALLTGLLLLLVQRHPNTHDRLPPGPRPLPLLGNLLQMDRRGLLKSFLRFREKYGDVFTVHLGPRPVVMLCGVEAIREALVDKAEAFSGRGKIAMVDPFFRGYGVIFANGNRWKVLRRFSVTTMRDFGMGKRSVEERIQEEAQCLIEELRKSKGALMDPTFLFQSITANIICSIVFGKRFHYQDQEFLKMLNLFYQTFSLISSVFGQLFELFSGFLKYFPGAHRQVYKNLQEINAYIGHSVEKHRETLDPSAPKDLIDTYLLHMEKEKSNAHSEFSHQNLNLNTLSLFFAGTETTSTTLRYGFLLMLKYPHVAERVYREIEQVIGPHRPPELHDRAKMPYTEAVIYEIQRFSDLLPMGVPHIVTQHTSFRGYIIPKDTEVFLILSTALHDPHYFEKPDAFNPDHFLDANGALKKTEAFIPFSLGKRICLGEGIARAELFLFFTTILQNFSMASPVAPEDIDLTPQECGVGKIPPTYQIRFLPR
Sequence of human CYP2C8, CYP2C8 (gene 1558) (P10632 whole entry, looked up): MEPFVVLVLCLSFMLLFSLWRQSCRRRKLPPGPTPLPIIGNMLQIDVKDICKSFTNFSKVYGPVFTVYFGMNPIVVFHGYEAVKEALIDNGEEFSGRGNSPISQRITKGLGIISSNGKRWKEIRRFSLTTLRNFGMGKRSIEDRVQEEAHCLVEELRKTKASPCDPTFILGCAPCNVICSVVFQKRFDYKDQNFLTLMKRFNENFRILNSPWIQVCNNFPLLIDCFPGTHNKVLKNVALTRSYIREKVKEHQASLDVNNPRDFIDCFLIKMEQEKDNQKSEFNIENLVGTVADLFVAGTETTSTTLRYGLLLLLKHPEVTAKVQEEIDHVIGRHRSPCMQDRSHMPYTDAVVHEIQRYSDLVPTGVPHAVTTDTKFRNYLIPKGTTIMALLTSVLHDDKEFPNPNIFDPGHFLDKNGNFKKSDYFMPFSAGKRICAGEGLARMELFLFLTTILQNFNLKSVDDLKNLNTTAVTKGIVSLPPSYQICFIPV
Sequence of human CYP1A2, CYP1A2 (gene 1544) (P05177 whole entry, looked up): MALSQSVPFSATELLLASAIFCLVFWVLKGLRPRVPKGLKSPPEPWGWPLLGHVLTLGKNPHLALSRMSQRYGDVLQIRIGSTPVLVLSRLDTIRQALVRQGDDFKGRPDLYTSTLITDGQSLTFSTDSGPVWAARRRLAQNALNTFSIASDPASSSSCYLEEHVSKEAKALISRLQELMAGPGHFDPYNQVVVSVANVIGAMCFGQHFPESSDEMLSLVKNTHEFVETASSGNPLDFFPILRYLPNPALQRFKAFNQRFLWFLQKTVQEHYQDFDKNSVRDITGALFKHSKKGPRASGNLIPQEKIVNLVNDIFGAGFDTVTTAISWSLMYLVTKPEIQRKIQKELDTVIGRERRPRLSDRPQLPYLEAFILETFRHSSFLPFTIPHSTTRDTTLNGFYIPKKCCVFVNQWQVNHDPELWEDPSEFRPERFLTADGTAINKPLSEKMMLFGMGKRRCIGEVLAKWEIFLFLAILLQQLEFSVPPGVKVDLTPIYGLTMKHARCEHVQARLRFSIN
Sequence of rat CYP2A2, Cyp2a2 (gene 24895) (P15149 whole entry, looked up): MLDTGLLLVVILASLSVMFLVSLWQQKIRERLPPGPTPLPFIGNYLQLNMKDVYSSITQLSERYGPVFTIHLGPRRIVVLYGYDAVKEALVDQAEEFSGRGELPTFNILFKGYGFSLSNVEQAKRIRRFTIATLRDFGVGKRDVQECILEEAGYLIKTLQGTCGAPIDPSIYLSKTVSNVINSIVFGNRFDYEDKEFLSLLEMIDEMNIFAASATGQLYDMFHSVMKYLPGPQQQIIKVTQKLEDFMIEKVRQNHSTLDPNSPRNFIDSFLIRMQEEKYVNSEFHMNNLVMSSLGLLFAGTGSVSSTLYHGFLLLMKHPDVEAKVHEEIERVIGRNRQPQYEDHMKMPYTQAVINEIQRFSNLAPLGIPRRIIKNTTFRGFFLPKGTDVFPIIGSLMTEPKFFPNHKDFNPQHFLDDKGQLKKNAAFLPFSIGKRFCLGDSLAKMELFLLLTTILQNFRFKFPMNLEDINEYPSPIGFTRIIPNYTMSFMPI

CS/C(C)=N/OC(=O)N(C)SN(C)C(=O)O/N=C(\C)SC
inactive: [4]
active: [1] 2790 nM | [2] 934 nM | [3] 5.64 µM | [5] 3.43 µM | [6] 3660 nM | [7] 1120 nM | [8] 3630 nM | [9] 3390 nM

COC(=O)N(OC)c1ccccc1COc1ccn(-c2ccc(Cl)cc2)n1
inactive: [12] | [13]
active: [10] 0.912 µM | [11] 0.784 µM | [3] 1.26 µM | [5] 0.72 µM | [6] 809 nM | [14] 1.29 µM

CCCCNC(=O)OCC#CI
active: [11] 2.41 µM and 4.8 µM | [5] 1.81 µM and 2.46 µM | [15] 5.3 µM and 5.4 µM | [14] 1.46 µM and 4.29 µM

COc1nc(C)nc(NC(=O)NS(=O)(=O)c2ccccc2Cl)n1
inactive: [2]

Fc1ccc(Oc2ccnc3cc(Cl)cc(Cl)c23)cc1
active: [10] 7.42 µM | [6] 15600 nM
inactive: [5]

CCON=C(CC)C1=C(O)CC(c2c(C)cc(C)cc2C)CC1=O (stereo not given)
active: [5] 3.37 µM | [14] 4.22 µM | [9] 3000 nM

COc1nc(C)nc(NC(=O)NS(=O)(=O)c2ccccc2CCC(F)(F)F)n1
inactive: [3]
active: [14] 7.5 µM and 7.14 µM and 7.37 µM

CCOP(=S)(OCC)SCn1c(=O)oc2cc(Cl)ccc21
active: [16] 1250 nM | [10] 2 µM | [11] 1.46 µM | [2] 2800 nM | [3] 1.8 µM | [5] 0.215 µM | [17] 3220 nM | [15] 10 µM | [6] 993 nM | [7] 2170 nM | [8] 336 nM | [19] 2.09 µM | [13] 7170 nM | [20] 2.07 µM | [14] 1.16 µM | [9] 518 nM
inactive: [1] | [18]

CON(C)C(=O)Nc1ccc(Cl)c(Cl)c1
inactive: [18] | [14]
active: [19] 8.64 µM and 6.6 µM

CC(C)Oc1cc(-n2nc(C(C)(C)C)oc2=O)c(Cl)cc1Cl
inactive: [5]
active: [10] 6.42 µM

COc1ccc(C(c2ccc(OC)cc2)C(Cl)(Cl)Cl)cc1
active: [11] 4.6 µM | [3] 10 µM | [5] 7 µM | [8] 9600 nM
not listed: [1] | [2] | [10] | [13] | [16] | [18]
inactive: all other assays above

CC1COC(Cn2cncn2)(c2ccc(Oc3ccc(Cl)cc3)cc2Cl)O1 (stereo not given)
active: [16] 1710 nM | [11] 1.07 µM | [12] 2740 nM | [1] 438 nM | [3] 1.34 µM | [5] 0.0258 µM | [17] 140 nM | [15] 0.127 µM | [6] 1730 nM | [7] 1080 nM | [8] 1560 nM | [19] 1.43 µM | [13] 685 nM | [20] 1.4 µM | [14] 0.628 µM | [9] 1350 nM

N#Cc1cc(Br)c(O)c(Br)c1
inactive: [2]

C=CCC1=C(C)C(OC(=O)C2C(C=C(C)C)C2(C)C)CC1=O (stereo not given)
active: [3] 7.07 µM and 14.6 µM and 6.76 µM | [9] 6870 nM
inactive: [16] | [3]

COP(=S)(OC)Oc1nc(Cl)c(Cl)cc1Cl
inactive: [10] | [11] | [18] | [14]
active: [5] 10 µM

O=C(O)c1nc(Cl)ccc1Cl
inactive: [5]

COC(=O)C(C)Oc1ccc(Oc2ccc(Cl)cc2Cl)cc1 (stereo not given)
inactive: [20]
active: [5] 10 µM and 14.1 µM and 7.91 µM | [20] 7.38 µM and 10 µM

CO/C=C(/C(=O)OC)c1ccccc1Oc1cc(Oc2ccccc2C#N)ncn1
active: [11] 5.5 µM | [17] 3830 nM | [6] 2810 nM | [8] 2120 nM | [13] 5450 nM | [14] 5.8 µM | [9] 6600 nM
inactive: [3]

CCCN(CCC)c1c([N+](=O)[O-])cc(S(N)(=O)=O)cc1[N+](=O)[O-]
active: [11] 2.71 µM | [12] 4890 nM | [5] 1.34 µM [middle of 4 runs] | [17] 2620 nM | [7] 3080 nM | [8] 7630 nM | [20] 1.3 µM | [14] 1.24 µM | [9] 2670 nM
inactive: [16] | [6]

CCNc1nc(Cl)nc(NC(C)C)n1
active: [10] 14.8 µM and 9.2 µM | [5] 10 µM
inactive: [15]

CCNc1nc(Cl)nc(NCC)n1
active: [1] 200 nM
